PubChem BioAssay AID485284 (NMMLSC, 2010)
Measured potencies and affinities stand elsewhere.

assay: inhibitors of CD8+ T cell–vesicle binding, dose response, mouse 2C CD8+ T cells, flow cytometry (AID 485284); conditions: 2C mouse CD8+ T cell-exosome binding; at 45 µM (top of the series);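 also: drosophila derived vesicles carrying Ld MHC with QL9 peptide plus B7-1 and ICAM-1; vesicle binding seen as anti-B7-1 PE fluorescence on CD8 gated cells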

| Compound | binding remaining, % of control [%] |
| --- | --- |
| COc1ccc(NC(=O)CN2CCN(S(=O)(=O)c3ccc(Cl)cc3)CC2)cc1 | 79.2 |
| CN(C)S(=O)(=O)c1ccc(C(=O)NCCc2ccco2)cc1 | 128 |
| CCOc1ccc(C(=O)NNC(=O)CN2C(=O)C3CC=CCC3C2=O)cc1OC (stereo unspecified) | 194 |
| O=C(NNC(=S)NC(=O)c1ccco1)c1ccc(F)cc1 | 159 |
| O=C(OCC(=O)N1CCN(C(=O)c2ccco2)CC1)c1ccccc1Cc1ccccc1 | 73 |
| CC1CCC(NC(=O)CN2C(=O)NC3(CCCCCC3)C2=O)CC1 (stereo unspecified) | 101 |
| CC1CCCN(CC(=O)NC(=O)NC2CCCCC2)C1 (stereo unspecified) | 109 |
| CC(C)C(C(=O)NC1=NCCS1)c1ccc(Cl)cc1 (stereo unspecified) | 31.2 |
| CCOC(=O)C1(CC2CCCCO2)CCN(S(=O)(=O)c2ccc(C)s2)CC1 (stereo unspecified) | 105 |
| Cn1c(CNC(=O)CNC(=O)c2ccc(F)cc2)cc(=O)n(C)c1=O | 99.6 |
| CCCc1nnc(NC(=O)c2ccc(S(=O)(=O)N(C)c3ccccc3OC)cc2)s1 | 142 |
| COc1ccc(N2C(=O)CC(Sc3ncn[nH]3)C2=O)c(OC)c1 (stereo unspecified) | 135 |
| O=C(NC(=S)Nc1nc(-c2ccccc2)cs1)c1cccs1 | 173 |
| CC(C)(C)Nc1nc2nonc2nc1NC(C)(C)C | 147 |
| CCCCN(C(=O)C1CCC1)c1c(N)n(CC(C)C)c(=O)[nH]c1=O | 53.6 |
| COc1ccc([C@H]2CC(=O)C=C(c3cc(F)ccc3OC)C2)cc1 | 109 |
